# PubChem BioAssay (NCI)
# This is part of a sample that, as a whole, favours compounds with a hit. Of some 83,000 tested, about 20% had one in any assay.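 Method: cells in 96-well plates; compound added at one concentration; 48 h incubation; percent growth measured; values under 10 scored active.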 Unmarked numbers belong to inactive results. Calls of active or inactive are those of the source.
# Test system: COLO 205 colon
# Assay: NCI-60 one-dose screen, 48 h (100 = growth as untreated, 0 = no growth, -100 = all killed)
# Settings: 10 µM
# Protocol: Cells are grown in 96 well plates and exposed to the test compound for 48 hours. Compounds are tested at a single concentration, which is 10^-5 M for most compounds. The reported endpoint is percent growth (GI% or GIPRCNT), where numbers from 0 - 100% represent growth inhibition, and numbers from -100% - 0 represent cell death. For example, a value of 40 represents 60% growth inhibition. A value of 0 means no net growth occurred over the course of the experiment. A value of -40 indicates 40% of cells at the beginning of the experiment died by the end of the experiment. A value of -100 means all cells are dead at the end of the experiment.
# NCI-60 Human Tumor Cell Lines Screen was performed using the standard one-dose NCI protocol, which is described in more detail at https://dtp.cancer.gov/discovery_development/nci-60/default.htm.
# Compounds with GIPRCNT values below 10 were considered active. Activity score was based on GIPRCNT using the following formula: […]
# Score is 0 for GIPRCNT values of 100 or above, 50 for GIPRCNT values of 0, and 100 for GIPRCNT values of -100.
row,SMILES,growth
1,O=C(Nc1ccncc1)c1ccc(-n2c(=O)[nH]c3ccccc3c2=O)cc1,102%
2,O=c1[nH]c2ccccc2cc1CSc1ccc(Nc2nccc(-c3ccc(C(F)(F)F)cc3)n2)cc1,18%
3,CN1C(=O)/C(=C/c2ccc3ncsc3c2)NC1=NC12CC3CC(CC(O)(C3)C1)C2,-37.9% (active)
4,CN1CCN(c2ccc(Nc3nc(NCCCNC(=O)c4ccccc4)c4sccc4n3)cc2)CC1,93.8%
5,CC(C)NC(=O)c1cc(-c2ccc(NC(=O)Nc3ccc(N4CCN(C)CC4)c(C(F)(F)F)c3)cc2)nc2cccnc12,-81.1% (active)
6,O=C(/C=C/Nc1ccc(F)cc1F)c1ccc2c(c1)Nc1ccccc1S2,80.6%
7,O=C(CSc1nnc(-c2c[nH]c3ccccc23)n1-c1ccccc1)Nc1ccc(C(=O)/C=C/c2ccc(Cl)cc2)cc1,89.7%
8,O=C1Nc2ccc(Cl)cc2/C1=C/c1cccc(OCc2ccccc2)c1,45.8%
9,CC(=O)Nc1ccc(-c2cn(-c3cccc(C(=O)Nc4ccc(F)c(C(F)(F)F)c4)c3)nn2)cn1,46%
10,N#Cc1c(NC(=O)c2ccc(C(F)(F)F)cc2)sc2c1CCC(=O)C2,-95.3% (active)
11,CN1CCO/C1=C(/NC(=O)c1ccc(Cl)cc1)[P+](c1ccccc1)(c1ccccc1)c1ccccc1,68.9%
12,O=C1Nc2cc(Cl)ccc2/C1=C/c1cccc(OCc2ccccc2)c1,-22.8% (active)
13,CC(=O)c1cc(C(=O)c2ccc3c(c2)NC(=O)CO3)n2ccc3ccccc3c12,91.9%
14,CC1=C2C(=C[C@@](C)(CO)[C@@H]2O)/C(=N\N)[C@](C)(O)C12CC2,-79.4% (active)
15,COc1ccc2[nH]c(=O)c(CSc3ccc(Nc4nccc(-c5ccc(Cl)cc5)n4)cc3)cc2c1,108%
16,COc1ccc2c(c1)N=C(C(=O)O)/C2=C/c1sc(Nc2ccc(O)cc2)nc1O,89.2%
17,Oc1ccc(/C=C2\CCCc3cc4ccc(O)cc4[o+]c32)c(O)c1,50.6%
18,COc1cc(/C=N/NC(=O)c2ccc3nc(-c4ccc(Cl)cc4)[nH]c3c2)cc(OC)c1OC,-9.12% (active)
19,CN1CCN(c2ccc(C(=O)/C=C/c3ccc(OC(F)F)cc3)cc2)CC1,34.8%
20,CC(=O)C1=C(C)NC(SCC(=O)Nc2ccc(S(=O)(=O)Nc3cc(C)on3)cc2)=NC1c1ccccc1 (stereo not given),122%

row,SMILES,growth
1,CC(C)Sc1nc(NC2CC2)c(C#N)c(-c2ccccc2)n1,90.5%
2,CCCn1c(O)c(N=Nc2nc(-c3cc4ccccc4oc3=O)cs2)c2cc(Br)ccc21,139%
3,O=C1Nc2ccc(Cl)cc2/C1=C/c1ccc(OCc2ccccn2)cc1,89.1%
4,COc1ccc(NC(=O)Cn2c(/C=C/c3ccc(N(C)C)cc3)nc3ccccc3c2=O)cc1,47%
5,CCCn1c(=O)c2[nH]c(-c3ccc(OCc4nc5ccc(C)cc5[nH]4)cc3)nc2n(CCC)c1=O,91.3%
6,O=C(CSc1nnc(-c2c[nH]c3ccccc23)n1-c1ccccc1)Nc1ccc(C(=O)/C=C/c2ccc(Br)cc2)cc1,108%
7,CN1CCN(Cc2ccc(NC(=O)c3cncc(C#Cc4cnc5ccc(N[C@H]6CCOC6)nn45)c3)cc2C(F)(F)F)CC1,-79.6% (active)
8,COC(=O)CC1CC1C1Cc2c(nc(N(C)S(C)(=O)=O)nc2C(C)C)-c2ccc(F)cc21 (stereo not given),90.8%
9,Nc1n[nH]c2cccc(C#Cc3cccc(NC(=O)Nc4cc(C(F)(F)F)cc(C(F)(F)F)c4)c3)c12,-77.5% (active)
10,COc1ccc2[nH]c(O)c(N=NC(=O)COc3ccc(NC(=O)Nc4ccc(Cl)cc4)cc3)c2c1,-1.56% (active)
11,Cc1cc(C)nc(SCC(=O)Nc2ccc(S(N)(=O)=O)cc2)n1,124%
12,CCCSc1nc(NC2CC2)c(C#N)c(-c2ccc(OC)cc2)n1,134%
13,O=C(Nc1ccc(Cl)c([N+](=O)[O-])c1)Nc1ccc(Cl)c([N+](=O)[O-])c1,2.69% (active)
14,O=C(c1ccc(O)cc1)C1[C@H](c2ccccc2Br)[C@@H](c2ccccc2)NC12C(=O)Nc1ccc(Cl)cc12 (stereo not given in full),-76.9% (active)
15,Cc1ccc(C(=O)Nc2ccc(-n3c(C)nc4c(cnn4-c4ccccc4)c3=O)cc2)cc1,77.4%
16,Cc1ccc([N+](=O)[O-])c(C(=O)Nc2ccc(-c3ccc4c(c3)NC(=O)/C4=C\c3ccc[nH]3)cc2)c1,8.99% (active)
17,COc1ccccc1[C@H]1C(C(=O)c2ccc(Cl)cc2)C2(N[C@@H]1c1ccccc1)C(=O)Nc1ccccc12 (stereo not given in full),-88.2% (active)
18,CN1C(=O)N(C)C2SC(N/N=C/c3ccccc3F)=NC21 (stereo not given),100%
19,O=C(Nc1ccc(F)c(Cl)c1)c1cc(-c2ccc(F)cc2F)ccc1O,4.58% (active)
20,O=C(NO)c1ccc(-c2nc3ccc4[nH]ncc4c3c3c2CCCC3)cc1,-20.1% (active)
